Records with an inconclusive call do not appear. Activity calls are given as the source filed them.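 The calls were made as follows, unless noted: active = viability at or under a set limit in both replicates, limit being median viability minus 3 SD (cut at about 48% in these data, passing the limit was not always enough); inconclusive = at or under the limit in just one replicate; inactive = at or above the limit in both replicates.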

The values that follow come from PubChem BioAssay.

The nature of test [1]: reducers of endogenous Her2 protein level, primary screen, SKBR3 breast tumor cells, AlphaScreen, ATP viability (AID 461;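 active = Her2 level under about 52% in both replicate screens, with viability over 70% of control, limit read from the data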;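 as to Her2 level: lower value means less Her2 protein in the cells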;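 as to viability: percent of carrier control wells set as 100% viability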). To be noted: 18-24 h, measured here: SKBR3 viability, ATP luminescence, at 10 µM. Background: In Alpha technology, singlet oxygen from a donor bead excites a nearby acceptor bead.
Test [2] has as its target Receptor tyrosine-protein kinase erbB-2 (Homo sapiens) (UniProt P04626). The description is as above. To be noted: 18-24 h, at 10 µM, stronger effect = lower value.
The nature of test [3]: SK-BR-3 cell growth inhibitors, pilot screen, 24 h, human (AID 572;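 active = viability at or below 10% of carrier control in both of two separate runs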;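 also: compound exposure lasted between 18 and 24 h rather than exactly 24 h; 100% = carrier-treated control wells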). To be noted: SK-BR-3 viability, CellTiter-Glo luminescence, at 10 µM, stronger effect = lower value.
Test [4] is described as follows: HUVEC growth inhibition – cell-based, human, primary screen (AID 575;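 active = viability at or below 30% in both replicate assays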;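 also: 100% = median of untreated cell wells with 0.1% DMSO on each plate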). To be noted: HUVEC proliferation, CellTiter-Glo luminescence, 72 h; at 10 µM; stronger effect = lower value. (In general: In ATP-based viability assays light output follows the ATP content of the culture.)
The nature of test [5]: growth inhibitors of H69AR lung tumor, primary screen, human, duplicate replicates (AID 580).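 Also: 100% = mean luminescence of untreated wells and 0% = no signal.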 To be noted: H69AR lung tumor cells viability, ATP luminescence, 72 h; at 10 µM; stronger effect = lower value.
Test [6] is described as follows: reversal of MRP1-mediated doxorubicin resistance, pilot screen, H69AR cells, doxorubicin co-treatment (AID 601;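 active = viability loss from added drug above about 55%, and viability with drug at most 40%, in both replicates, limit read from the data, passing the limit was not always enough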). To be noted: CellTiter-Glo, 72 h, at 10 µM; for differential viability (reversal): stronger effect = higher value.
The nature of test [7]: 384-well plate pilot, post-Golgi transport modulator project, inhibition of yeast transport mutant growth (AID 636; in the data active = inhibition above about 31%). To be noted: absorbance 615 nm, about 18 h, stronger effect = higher value.
The nature of test [8]: growth suppression of yeast trafficking mutant, preliminary HTS, modulators of trafficking downstream of Golgi apparatus project, 1536-format plate, OD 615 nm (AID 637; in the data active = inhibition above about 30%). To be noted: yeast transport mutant growth, absorbance 615 nm, 18 h; stronger effect = higher value.
Test [9] can be described thus: OD615 S. cerevisiae growth inhibition, permissive medium, pilot counter-assay, permissive growth control for S. cerevisiae lifespan shortening project (AID 705;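 active = growth inhibition above 25% in both replicates, a cutoff set 3 SD above the mean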). To be noted: OD615, 24 h, at 10 µM, stronger effect = higher value.
The nature of test [10]: Restrictive medium S. cerevisiae growth inhibition, OD615, pilot screen of yeast lifespan reduction project, restrictive growth control (AID 706;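 active = growth inhibition above a set limit, 3 SD over mean compound inhibition, in both replicates, cut at about 43% in these data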;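 also: modified DeaD lifespan yeast strain shifted to restrictive glucose medium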). To be noted: OD615, 48 h, at 10 µM, stronger effect = higher value.
The nature of test [11]: viability gain of MRP-1-high H69AR cells under doxorubicin, pilot screen, MRP-1 activator project, CellTiter-Glo, duplicate (AID 807;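 active = viability increase at or above a cutoff of the median across tested compounds plus 3 SD, cut at about 8.5% in these data, passing the limit was not always enough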;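 also: compound pretreatment 18-22 h then 72 h combined with doxorubicin; 0% = doxorubicin alone and 100% = vehicle without doxorubicin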). To be noted: H69AR viability with doxorubicin, CellTiter-Glo luminescence; at 10 µM; stronger effect = higher value.
A short description of test [12]: growth suppression of beta-catenin knockout HCT116, pilot screen, human colon tumor cells (AID 823;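 active = cell viability at or below a set limit in both duplicate runs, the limit being the all-compound median minus 4 SD, cut at about 23% in these data, passing the limit was not always enough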;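 also: 0% = wells killed by 20 µM Hyamine and 100% = untreated DMSO cell wells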). To be noted: CellTiter-Glo, 60 h, at 10 µM, stronger effect = lower value.
A short description of test [13]: growth suppression of PTEN-deleted HCT116, pilot screen, cell-based, HCT116 clonal line, CellTiter-Glo (AID 824;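 active = viability at or below 27.92% in each of two runs, the all-compound median minus 4 SD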;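 also: 0% = 20 µM Hyamine control and 100% = vehicle cell control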). To be noted: 60 h, at 10 µM, stronger effect = lower value.
The nature of test [14]: inhibitors of the yeast RAM network, pilot screen, dse1pr::URA3 reporter, 5-FOA selection (AID 869;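 active = inhibition over a set limit, the all-compound mean plus 3 SD, in both replicate runs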;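 also: 0% = DMSO wells with no growth and 100% = 10 µM 1-NA-PP1 with full growth; RAM network block rescues cells from 5-FOA so hits raise OD615 growth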). To be noted: S. cerevisiae dse1pr::URA3 5-FOA growth, OD615, 2 d; at 10 µM; stronger effect = higher value; strain carries analog-sensitive mutant Cbk1 kinase.
Test [15] in a line: RAM signaling pathway blockade in yeast – S. cerevisiae, Pdr1DBD-CYC8 efflux-inhibited sensitized strain, primary screen (AID 1298;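 active = RAM network inhibition above 8.4% in each of two replicates, 3 SD over the compound average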;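 also: 0% = DMSO untreated cells without growth and 100% = 10 µM 1-NA-PP1 full growth; higher means more yeast growth rescued from 5-FOA killing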). To be noted: S. cerevisiae cbk1-as DSE1-URA3 strain, 5-FOA growth OD615, 2 d; at 50 µM; stronger effect = higher value.
[16] abbreviates: H69AR cells + 2 uM doxorubicin, measured here: viability with 2 uM doxorubicin, stronger effect = lower value.
Where [17] appears, read: H69AR cells, compound alone cytotoxicity.

Receptor tyrosine-protein kinase erbB-2 (Homo sapiens), sequence (P04626 whole entry, looked up): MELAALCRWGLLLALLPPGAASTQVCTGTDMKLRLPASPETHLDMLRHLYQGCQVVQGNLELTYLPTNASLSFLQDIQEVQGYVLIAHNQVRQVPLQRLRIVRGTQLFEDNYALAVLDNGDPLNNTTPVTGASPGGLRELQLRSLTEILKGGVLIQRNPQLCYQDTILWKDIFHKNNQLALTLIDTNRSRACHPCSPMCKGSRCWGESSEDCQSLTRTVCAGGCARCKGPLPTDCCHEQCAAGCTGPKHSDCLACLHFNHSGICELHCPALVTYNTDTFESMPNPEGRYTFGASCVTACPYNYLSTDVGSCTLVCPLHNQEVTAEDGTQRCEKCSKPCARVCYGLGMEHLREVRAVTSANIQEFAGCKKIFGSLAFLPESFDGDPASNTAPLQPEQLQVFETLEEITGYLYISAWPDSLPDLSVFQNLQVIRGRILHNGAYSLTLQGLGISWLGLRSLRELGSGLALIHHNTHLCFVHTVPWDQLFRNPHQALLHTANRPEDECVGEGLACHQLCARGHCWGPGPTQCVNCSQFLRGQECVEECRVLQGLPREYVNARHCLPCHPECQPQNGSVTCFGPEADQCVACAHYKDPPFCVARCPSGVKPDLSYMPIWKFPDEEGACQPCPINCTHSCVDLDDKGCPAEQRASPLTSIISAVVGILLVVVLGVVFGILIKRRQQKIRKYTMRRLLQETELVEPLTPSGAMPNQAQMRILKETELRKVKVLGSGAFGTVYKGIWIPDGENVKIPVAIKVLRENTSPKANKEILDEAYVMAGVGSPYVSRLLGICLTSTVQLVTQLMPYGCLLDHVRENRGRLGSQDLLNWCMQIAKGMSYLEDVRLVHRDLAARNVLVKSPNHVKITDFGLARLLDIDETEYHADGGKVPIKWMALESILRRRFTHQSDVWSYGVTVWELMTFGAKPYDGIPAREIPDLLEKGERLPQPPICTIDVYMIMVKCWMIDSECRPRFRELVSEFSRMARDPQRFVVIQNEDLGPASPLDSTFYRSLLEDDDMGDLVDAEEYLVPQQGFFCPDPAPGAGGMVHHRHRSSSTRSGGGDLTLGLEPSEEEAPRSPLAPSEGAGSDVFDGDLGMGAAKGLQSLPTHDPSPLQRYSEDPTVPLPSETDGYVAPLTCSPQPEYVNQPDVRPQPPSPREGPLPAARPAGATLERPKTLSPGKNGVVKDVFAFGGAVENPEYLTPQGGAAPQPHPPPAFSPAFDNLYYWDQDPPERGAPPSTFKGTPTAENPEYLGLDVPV

The term viability denotes a read-out of living cells in per cent, often relative to untreated cells. One may read the inhibition as the change of the read-out against control, counted positive when it falls. For the compound `CN(C)CCCN1C(=O)CSC1c1ccccc1` (stereo not given), the viability is 100% in test [1]; 100% (inactive) in test [3]; 91.6% (inactive) in test [4]; 94.4% (inactive) in test [5]; 90.1% in test [6] (setting [16]); 94.4% in test [6] (setting [17]). Besides, the figures for the viability in test [12] and in test [13] were 104% (inactive) and 101% (inactive), respectively. Moreover, the Her2 level in test [2] was 99% (inactive). In addition, the differential viability (reversal) in test [6] (H69AR cells + 2 uM doxorubicin) was 4.35% (inactive). For the same compound, the inhibition in test [7] is -4.67% (inactive); in [8] it was -1.83% (inactive); in [14], 1.47% (inactive). In addition, the growth inhibition was -2.19% (inactive) in test [9] and -1.53% (inactive) in test [10]. In addition, in test [11], the viability increase is -0.9% (inactive). Also, the RAM network inhibition in test [15] is 0.73% (inactive).

`CC(C)CCNC(=O)Cn1c(NCCC(C)C)nc2c1c(=O)n(C)c(=O)n2C`: the viability was 121% in [1]; 121% (inactive) in test [3]; 102% (inactive) in [4]; 93.7% (inactive) in [5]; 94% in test [6] (setting [16]); 93.7% in test [6] (setting [17]). The viability was 98.2% (inactive) in test [12] and 92.8% (inactive) in test [13]. In addition, in [2], the Her2 level was 118% (inactive). Besides, the differential viability (reversal) in test [6] (H69AR cells + 2 uM doxorubicin) is -0.345% (inactive). Moreover, the inhibition in test [7] was 1.73% (inactive); in [8], -2.5% (inactive); in test [14], 0.94% (inactive). Further, the figures for the growth inhibition in [9] and in [10] were -4.12% (inactive) and -0.68% (inactive), respectively. The viability increase in [11] was -1.31% (inactive). In [15], the RAM network inhibition is -0.63% (inactive).

For `CN1CCN(C(=O)c2ccc(CS(=O)(=O)c3c(Cl)cccc3Cl)o2)CC1`, the viability in test [1] was 98.5%; in test [3] it was 98.5% (inactive); in [4], 97.4% (inactive); in test [5], 94.3% (inactive); in test [6] (setting [16]), 85.8%; in [6] (setting [17]), 94.3%. For the same compound, the viability in test [12] was 103% (inactive); in [13], 96% (inactive). For the same compound, the Her2 level in [2] is 88.5% (inactive). For the same compound, the differential viability (reversal) in [6] (H69AR cells + 2 uM doxorubicin) was 8.46% (inactive). In addition, the inhibition was -2% (inactive) in test [7], -2.46% (inactive) in [8] and 1.41% (inactive) in [14]. In addition, the growth inhibition was -7.05% (inactive) in test [9] and -12% (inactive) in test [10]. Besides, the viability increase in test [11] was 0.72% (inactive). Besides, the RAM network inhibition in test [15] is 0.22% (inactive).

On to `O=C(O)COc1ccc(S(=O)(=O)NCCc2ccccc2)cc1`, for which the viability in test [1] was 105%; in test [3] it was 105% (inactive); in test [4], 115% (inactive); in test [5] it was 106% (inactive); in test [6] (setting [16]), 78.8%; in [6] (setting [17]) it was 106%. The viability was 108% (inactive) in [12] and 96.2% (inactive) in [13]. Moreover, in [2], the Her2 level is 103% (inactive). The differential viability (reversal) in [6] (H69AR cells + 2 uM doxorubicin) is 27.5% (inactive). Moreover, the inhibition in test [7] was -6.4% (inactive); in test [8] it was 2.62% (inactive); in test [14] it was 1.84% (inactive). Moreover, the figures for the growth inhibition in [9] and in [10] were -6.59% (inactive) and 10.2% (inactive), respectively. For the same compound, the viability increase in test [11] was -0.3% (inactive). For the same compound, the RAM network inhibition in test [15] was -2.61% (inactive).

As to `CCCCN(CC)CCNC(=O)c1cc2c(C)nc3ccccc3c2o1`, the viability is 91% in test [1]; 91% (inactive) in [3]; 63.6% (inactive) in [4]; 85.3% (inactive) in [5]; 82.4% in [6] (setting [16]); 85.3% in test [6] (setting [17]). Further, the viability in test [12] was 75% (inactive); in test [13], 84% (inactive). Also, in test [2], the Her2 level was 95.5% (inactive). Further, the differential viability (reversal) in [6] (H69AR cells + 2 uM doxorubicin) is 2.99% (inactive). Besides, the inhibition in [7] was -5.73% (inactive); in [8], -4.43% (inactive); in test [14], 0.07% (inactive). Besides, the growth inhibition in test [9] is 10% (inactive); in test [10], 1.23% (inactive). The viability increase in test [11] is -3.49% (inactive). The RAM network inhibition in test [15] was 2.07% (inactive).
